Reference: PubChem BioAssay AID925 (National Center for Advancing Translational Sciences (NCATS), 2007)
Where “and” joins values, the source holds several entries; their conditions need not be identical. Equal values may be shown once. Among all 65,000 compounds or so, about 40 (0.06%) were called active. Calls follow the shape of the dose curve; as a rule, active = well fitted activation curve with a large enough effect; inconclusive = small, poorly fitted or top-dose-only effect; inactive = flat fitted curve, though single readings scatter. What follows is part of a selection rich in actives, with near analogues and random picks from the rest.

assay: qHTS Assay for Modulators of Hemoglobin Beta Chain Splicing; conditions: HBB splicing reporter cell assay, EGFP reporter with mutant IVS2-654 intron; Potency: activation; series mostly up to 46.1 µM; also: 0% is about no effect
Text: NIH Chemical Genomics Center [NCGC]
NIH Molecular Libraries Screening Centers Network [MLSCN]
PI Name: Dr. Ryszard Kole
Modulation of Alternative Splicing as Therapy
Abnormal splicing is associated with a number of diseases, including cancer and genetic diseases such as cystic fibrosis, muscular dystrophy and beta-thalassemia. Alteration of disease associated splicing patterns provides a promising target for treatment. […] Mutations in the second intron of the beta-globin gene at positions are clinically relevant and cause mis-splicing which results in an out of frame gene product.
EGFP-654 and 705 HeLa Cells as screen system.
HeLa cell lines were stably transfected with a construct in which the EGFP (enhanced green fluorescent protein) cDNA was interrupted by the second intron of the beta-globin gene (IVS2-654). The ISV2 intron contains mutations which cause mis-splicing of EGFP and premature termination of EGFP which results in a nonfluorescent protein product. […] Expression of the transgene was driven by the CMV promoter. We concluded that a low molecular weight compound, which restored correct splicing of intron 2 would also generate functional EGFP protein, resulting in a fluorescent signal. Thus, the HeLa cells that express the EGFP-654 construct can be used for high throughput screening of a chemical library.
NCGC Assay Protocol Summary:
High Throughput Screening. Freshly thawed HeLa EGFP-654 cells were seeded in 5 ul of optimem media (Invitrogen) containing 2 % fetal calf serum (Hyclone) and 1x penicillin/streptomycin (Invitrogen) at a concentration of 500 cells per well in 1536-well plates. Cells were incubated overnight at 37C in 5% CO2. The next day, cells were treated with DMSO, 500 nM antisense ISV2 654 PNA control oligo, or library compound and allowed to grow at 37C in 5% CO2 for 2 days. The PNA oligo blocked the mutation site in the intron and allowed proper (wild type) splicing to occur, resulting in full length EGFP expression and also allowed for optimization of the assay parameters. Plates were read in the Acumen Explorer (TTP Labtech) using 488 nm laser excitation and 500-520 nm emission PMT filter in a 1 x […] capture mode. Fluorescnet Fluorescent objects ranging in size from […] were measured and the total peak GFP intensity for each well was used for data analysis.
Keywords: Thalassemia, beta-thalassemia, beta-globin, EGFP, ISV2 654, ISV2 705, SSO, PNA, antisense, splicing, MLSMR, MLSCN, NIH Roadmap, qHTS, NCGC

activation, inactive:
COc1cc([C@H]2c3cc4c(cc3[C@@H](O[C@@H]3O[C@H]5CO[C@@H](C)O[C@]5(O)C[C@H]3O)[C@@H]3COC(=O)[C@H]23)OCO4)cc(OC)c1O, CC(C)C[C@@H](CC(=O)N[C@@H](CCC(=O)O)CC(=O)O)NC(=O)[C@@H]1CCCC[C@H]1NC(=O)C[C@@H](NC(=O)C[C@H](CO)NC(=O)[C@@H]1CCCC[C@H]1N)C(C)C, C[C@]1(O)CC[C@H]2[C@H]3CC=C4N5CCN=C5CC[C@@]4(C)[C@H]3CC[C@@]21C -0.0515% [at 9.22 µM, normalised to 500 nM splice-correcting PNA], COC(=O)CCCCCN1C(=O)NC(c2ccc(-c3ccccc3)cc2)C(C(=O)OCc2ccccc2)=C1C (centres undefined), CN1CCc2[nH]nc(-c3n[nH]c4c3CN(C)CC4)c2C1 1.49% [at 9.22 µM, normalised to 500 nM splice-correcting PNA], C=CC(=O)OCCOCCOCCOCCOC(=O)C=C, CCCC(C(=O)OCCN(CC)CC)(c1ccccc1)c1ccccc1, Clc1ccc(C(c2ccc(Cl)cc2)n2cc[n+](C[C@@H](OCc3ccc(Cl)cc3Cl)c3ccc(Cl)cc3Cl)c2)cc1, CCCCC(CC)CN (centres undefined), COc1ccc(NC(=O)N2CC3(CCN(C(C)=O)CC3)C2)cc1, O=C(c1ccco1)N1CCC[C@@]2(CCN(Cc3nccs3)C2)C1, COC(=O)N1CCC2(CCCN(c3ccncc3)C2)CC1, CN1[C@H]2CC(OC(=O)[C@@H](CO)c3ccccc3)C[C@H]1[C@H]1O[C@H]12 (some centres undefined), CN(C)CCCn1c2ccccc2c2cnccc21 4.04% [at 9.22 µM, normalised to 500 nM splice-correcting PNA], COCCNc1ncnc2ccc(-c3cccnc3)cc12, O=C(O)c1ccc(C(=O)O)c2c(C(=O)O)ccc(C(=O)O)c12 -1.01% [at 9.22 µM, normalised to 500 nM splice-correcting PNA], C[N+]1(CCN=C=NC2CCCCC2)CCOCC1 6.02% [at 9.22 µM, normalised to 500 nM splice-correcting PNA], COC(=O)NC(c1ccccc1)[C@]1(C(C)=O)CCCC1=O (some centres undefined) 0.441% [at 9.22 µM, normalised to 500 nM splice-correcting PNA], Cc1cccc(C(=O)O)c1, Oc1c(Br)cc(CN(Cc2cc(Br)c(O)c(Br)c2)C2CCCCC2)cc1Br 1.47% [at 9.22 µM, normalised to 500 nM splice-correcting PNA], O=C(O)[C@@H]1[C@@H](C(=O)O)[C@]23C[C@@]2(C(=O)O)[C@]2(C(=O)O)CCC3=C3CCCC312 0.251% [at 9.22 µM, normalised to 500 nM splice-correcting PNA], COC(=O)[C@@]1(C)C=C[C@@H](Cc2ccccc2)N1C(C)=O, CCN(CC)CCCCn1c(-c2ccccc2)nc2c(N3CCOCC3)nc(C)nc21, CO[C@@H]1COC(=O)[C@H](Cc2ccccc2)NC(=O)C/C=C\[C@@H](C)[C@H](OC)COC(=O)[C@@H](C)NC(=O)C/C=C\[C@H]1C 1.42% [at 9.22 µM, normalised to 500 nM splice-correcting PNA] and 0.127% [at 9.22 µM, normalised to 500 nM splice-correcting PNA], CN(C)C(=O)c1ccc(-c2cncnc2NC2CCNCC2)cc1, COC(=O)C1(Cc2ccccc2)C=C2C(=C(C)C(=O)C2C)CN1 (centres undefined), CC(=O)OCC1OC(C#Cc2ccccc2Cl)C=CC1OC(C)=O (centres undefined) 2.13% [at 9.22 µM, normalised to 500 nM splice-correcting PNA], Cc1noc(C)c1-c1nc(Nc2ccccc2)c2ccccc2n1, COC(=O)[C@@]1(Cc2ccc(F)cc2)[C@H]2c3cc(C(=O)N4CCCC4)n(C[C@H](O)CO)c3C[C@H]2CN1C(=O)c1ccccc1, O=C(O)[C@@H](S)[C@H](S)C(=O)O -1.17% [at 9.22 µM, normalised to 500 nM splice-correcting PNA], CN(C)C(=O)c1ccc(-c2cncnc2Nc2ccccc2)cc1, NC[C@@H]1O[C@H](O[C@@H]2[C@H](O[C@@H]3O[C@H](CO)[C@@H](COC[C@H]4O[C@@H](CN)[C@@H](O)[C@@H](O)[C@@H]4N)[C@@H]3O)[C@@H](O)[C@@H](N)C[C@H]2N)[C@@H](N)[C@H](O)[C@@H]1O, CN/C(=C\[N+](=O)[O-])NCCSCc1csc(CN(C)C)n1 -1.87% [at 20.6 µM, normalised to 500 nM splice-correcting PNA], COc1ccc(/C=C/NC(=O)c2ccc(OC)cc2)cc1 0.0031% [at 9.22 µM, normalised to 500 nM splice-correcting PNA], Oc1cc2c(cc1O)CN(C(=S)NCCc1ccc(Cl)cc1)CCC2, NC1(C(=O)OCc2ccccc2)CCCC1 1.82% [at 9.22 µM, normalised to 500 nM splice-correcting PNA], O=NO, COc1ccc2[nH]cc(CCNc3cc(-c4ccccc4CN(C)C)ncn3)c2c1, CC(C)[C@@H](OCc1ccccc1)[C@H](C)/C=N\OC[C@@H](C)[C@H](OCc1ccccc1)C(C)C 4.09% [at 9.22 µM, normalised to 500 nM splice-correcting PNA]
